Test results as given in the supplement of paper PMC9844399.
Structures can show the parent of a compound that is named as a salt.

System: HeLa
Experiment: nuclear count per well, robust Z-score vs DMSO; higher = more cells (less toxicity)
Conditions: 10 µM; 6 h
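Also: Hoechst-stained nuclei counted by automated confocal imaging of four fields per well in 384-well plates, with the robust Z-score based on the per-plate DMSO median and robust SD.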

Row | Structure (SMILES) | nuclear count per well
1 | c1cnc2cc3c(cc2n1)[C@@H]1CNC[C@H]3C1 [Varenicline Tartrate] | 0.658
2 | S=c1[nH]cnc2nc[nH]c12 [Mercaptopurine hydrate] | -0.994
3 | O=C1OCCN1/N=C/c1ccc([N+](=O)[O-])o1 [Furazolidone] | 1.68
4 | CC(/C=C/C(=O)NO)=C\[C@@H](C)C(=O)c1ccc(N(C)C)cc1 [Trichostatin A] | 0.636
5 | CCCCC/C=C\C/C=C\C/C=C\C/C=C\CCCC(=O)O[C@@H](CO)COCCCCCCCCCCCCCCCC [1-Hexadecyl-2-arachidonoyl-glycerol] | 0.524
6 | Brc1c(NC2=NCCN2)ccc2nccnc12 [Brimonidine] | 0.626
7 | C#C[C@]1(O)CC[C@H]2[C@@H]3CCC4=CC(=O)CC[C@@H]4[C@H]3C(=C)C[C@@]21CC [Etonogestrel] | -1.34
8 | COc1ccc2[nH]c([S@@+]([O-])Cc3ncc(C)c(OC)c3C)nc2c1 [Esomeprazole Potassium] | 0.823
9 | CCCC1O[C@@H]2C[C@H]3[C@@H]4CCC5=CC(=O)C=C[C@]5(C)[C@H]4[C@@H](O)C[C@]3(C)[C@]2(C(=O)CO)O1 (stereo not given in full) [Budesonide] | 1.67
10 | Nc1nc(Cl)nc2c1ncn2[C@H]1C[C@H](O)[C@@H](CO)O1 [Cladribine] | -0.899
11 | COc1ccnc(C[S+]([O-])c2nc3cc(OC(F)F)ccc3[nH]2)c1OC (stereo not given) [Pantoprazole] | -0.31
12 | NCC[C@H](O)C(=O)N[C@@H]1C[C@H](N)[C@@H](O[C@H]2O[C@H](CN)[C@@H](O)[C@H](O)[C@H]2O)[C@H](O)[C@H]1O[C@H]1O[C@H](CO)[C@@H](O)[C@H](N)[C@H]1O [Amikacin Disulfate] | -0.373
13 | O=C(O)CCNC(=O)c1ccc(/N=N/c2ccc(O)c(C(=O)O)c2)cc1 [Balsalazide] | -0.471
14 | CC(C)(S)[C@@H](N)C(=O)O [Penicillamine (D-Penicillamine)] | 0.74
15 | Cc1cccc(CN2CCN(C(c3ccccc3)c3ccc(Cl)cc3)CC2)c1 (stereo not given) [Meclizine Dihydrochloride] | -0.912
16 | Clc1ccc2c(c1)C(N1CCNCC1)=Nc1ccccc1O2 [Amoxapine] | -0.221
17 | CCC(C)SSc1ncc[nH]1 (stereo not given) | -0.451
18 | O=C1Cc2cc(CCN3CCN(c4nsc5ccccc45)CC3)c(Cl)cc2N1 [Ziprasidone] | 1.42

Row | Structure (SMILES) | nuclear count per well
19 | CC(C)(C(=O)NCC(F)(F)C(F)(F)F)C(=O)N[C@@H]1C(=O)Nc2ccccc2-c2ccccc21 | 0.372
20 | NC(=S)NCCC[C@H](N)C(=O)O [Thiocitrulline [L-Thiocitrulline]] | 0.416
21 | CCCCc1oc2ccccc2c1C(=O)c1cc(I)c(OCCN(CC)CC)c(I)c1 | 0.282
22 | COc1cc([C@@H]2c3cc4c(cc3[C@@H](O[C@@H]3O[C@@H]5CO[C@@H](C)O[C@H]5[C@H](O)[C@H]3O)[C@H]3COC(=O)[C@H]23)OCO4)cc(OC)c1O [Etoposide] | -1.67
23 | O=c1c(O)c(-c2ccc(O)c(O)c2)oc2cc(O)cc(O)c12 | -0.68
24 | Cc1cccc(Nc2nc(-c3ccncc3)cs2)c1 | -0.258
25 | COc1cc2nc(N3CCN(C(=O)C4CCCO4)CC3)nc(N)c2cc1OC (stereo not given) | 0.393
26 | COc1ccccc1Oc1c(NS(=O)(=O)c2ccc(C(C)(C)C)cc2)nc(-c2ncccn2)nc1OCCO [Bosentan] | 0.146
27 | CO/N=C(\C(=O)N[C@@H]1C(=O)N2C(C(=O)OC(C)OC(C)=O)=C(COC(N)=O)CS[C@H]12)c1ccco1 (stereo not given in full) [Cefuroxime Axetil] | -0.643
28 | C[C@H](CCC(=O)O)[C@H]1CC[C@H]2[C@@H]3[C@H](O)C[C@@H]4C[C@H](O)CC[C@]4(C)[C@H]3CC[C@]12C [Chenodiol (Chenodeoxycholic Acid)] | -0.225
29 | CCCCCCCCCCCCCC(=O)N[C@H](C)[C@@H](O)c1ccccc1 [D-erythro-MAPP] | -0.426
30 | CCCc1cc(=O)[nH]c(=S)[nH]1 [Propylthiouracil] | 0.735
31 | CC(Oc1ccc(O)cc1)(P(=O)(O)O)P(=O)(O)O | 0.32
32 | COC(=O)Nc1nc2cc(C(=O)c3ccccc3)ccc2[nH]1 [Mebendazole] | -3.08
33 | CCN(CC)CCOc1ccc(C(=C(Cl)c2ccccc2)c2ccccc2)cc1 [Clomiphene Citrate] | 0.246
34 | CC(C)NCC(O)COc1ccc(CC(N)=O)cc1 (stereo not given) | 0.069
35 | COc1cc2nc(N3CCN(C(=O)c4ccco4)CC3)nc(N)c2cc1OC [Prazocin] | 0.533
